DRD3 agonist = agonists of human D3 dopamine receptor; P35462; D3R DiscoveRx beta-arrestin cells, luminescence, 90 min; max activation, %; 410,000 compounds, 0.58% hits; in the data active means max activation above about 30%
Target sequence (P35462 whole entry, looked up): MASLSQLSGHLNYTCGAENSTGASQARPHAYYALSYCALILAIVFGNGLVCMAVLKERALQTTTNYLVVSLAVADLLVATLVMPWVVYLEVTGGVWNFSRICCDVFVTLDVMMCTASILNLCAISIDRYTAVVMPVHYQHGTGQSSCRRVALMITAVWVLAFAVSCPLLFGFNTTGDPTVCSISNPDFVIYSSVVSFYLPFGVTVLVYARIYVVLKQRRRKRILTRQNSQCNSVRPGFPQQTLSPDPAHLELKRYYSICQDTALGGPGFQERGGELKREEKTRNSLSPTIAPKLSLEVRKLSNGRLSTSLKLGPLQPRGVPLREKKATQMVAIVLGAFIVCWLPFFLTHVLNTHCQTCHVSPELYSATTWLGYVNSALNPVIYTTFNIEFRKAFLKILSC
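Agonist mode: compounds and dopamine controls were applied to plated cells for 90 min at 37 degrees C after an overnight attachment at 1500 cells/well. Luminescent read-out followed 30 - 60 minutes at room temperature with DiscoveRx detection reagent.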
D1 antagonist = blocks dopamine activation of the human D1 receptor; P21728; HEK293 TREx D1 cells, calcium flux, dopamine EC80; active compounds read low; activity change, negative = inhibition, % at 10 µM; 360,000 compounds, 3.2% hits; in the data active means activity change below about -30%
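After overnight tetracycline induction at 30 C, force-coupled D1 HEK293 cells took up a no-wash calcium dye at room temperature. Compounds were added and monitored 180 s, and the response to EC80 dopamine was then recorded.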
D1 ag = agonists of human D1 dopamine receptor; HEK293 T-REx D1 cells, calcium flux, agonist mode; activation, % at 2 µM; 360,000 compounds, 1% hits; AID 504660; in the data active means activation above about 30%
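Tetracycline-induced HEK293 TREx D1 cells, force-coupled to calcium signalling, were dye-loaded with a no-wash calcium kit. Compound was pin-added after a 10 s baseline. Fluorescence was read kinetically at 1 cycle/s for 180 s, with calcium rises flagged as agonism.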
D1 potentiator = potentiators of human D1 dopamine receptor. P21728. HEK293 TREx D1 cells, calcium flux, dopamine EC20 potentiation. potentiation, % at 10 µM. 360,000 compounds, 0.036% hits. AID 504651; in the data active means potentiation above about 30%
D3 antag = D3 dopamine receptor (human) antagonism | 360,000 compounds, 2.5% hits | max response, negative = inhibition, % | D3R cells, DiscoveRx beta-arrestin luminescence, antagonist mode; active compounds read low; in the data active means max response below about -50%
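Cells plated overnight at 1500 cells/well, then exposed to library compounds with dopamine controls for 90 minutes at 37 degrees C. DiscoveRx reagent added for 30–60 minutes at room temperature; luminescence read, quantitative HTS format.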
A number is an active result; . = inactive; / = no result given. Only some compounds are listed: those with a hit (about 6.1% of all), similar ones and a draw of the others.

SMILES | DRD3 agonist | D1 antagonist | D1 ag | D1 potentiator | D3 antag
CCOC(=O)Cc1cc(-c2ccc(F)cc2)nc2ccc3ccccc3c12 | . | -57 | . | . | .
COc1ccc(-c2nnc(NC(=O)CSc3ccc(Cl)cc3)s2)cc1OC | . | . | . | . | .
O=C(CN1C(=O)COc2ccc(S(=O)(=O)N3CCCCCC3)cc21)N1CCN(c2ccc(Cl)cc2)CC1 | . | . | . | . | /
O=S(=O)(Nc1ccon1)c1ccc(F)c(F)c1 | . | . | . | . | -81
COCCNC(=O)C(c1ccc(C)o1)N(Cc1ccc(OC)cc1)C(=O)Cn1nnc2ccccc21 (stereo unspecified) | . | . | 56 | . | .
CCOC(=O)C1CCCN(CCC(=O)Nc2ccc3c(c2)CCC3)C1 (stereo unspecified) | . | . | . | . | -55.7
O=C(NC1CCCCC1)c1ccc(CSc2nc3cccnc3n2Cc2ccc(F)cc2)cc1 | . | . | . | . | /
CCN(CC)CCSc1nnc2c3ccccc3n(Cc3ccccc3)c2n1 | . | . | . | . | -93
O=C1N(c2ccccc2C(F)(F)F)O[C@@]1(c1ccccc1)C1CCCC1 | . | / | . | . | .
CCOC(=O)/C(=C/C=C1\Sc2ccccc2N1CC)C(C)=O | . | . | 219 | . | .
COc1ccc2[nH]c(=O)c(C(c3nnnn3C3CCCC3)N3CCN(Cc4ccc5c(c4)OCO5)CC3)cc2c1 (stereo unspecified) | . | / | . | . | -53.8
Cc1ccc(/C=C2/NC(=O)N(c3ccccc3)C2=O)o1 | . | . | . | . | .
COc1cccc(CNc2nc3cc(-c4ccc(OC)c(OC)c4)sc3c(=O)n2C)c1 | 40.2 | / | / | / | .
NC(=O)c1ccc[n+]([C@H]2O[C@@H](COP(=O)([O-])OP(=O)(O)OC[C@H]3O[C@@H](n4cnc5c(N)ncnc54)[C@H](O)[C@@H]3O)[C@H](O)[C@@H]2O)c1 | . | . | 190 | . | .
CC(=O)Oc1oc(-c2ccccc2)nc1/C=N/c1ccccn1 | . | . | . | . | -62.5
CC(C)(C)c1ccc(C(=O)NC2CCN(Cc3ccccc3)CC2)cc1 | . | . | . | . | -118
Cc1cc2c(s1)c1cnn(Cc3ccc(F)cc3)c(=O)c1n2C | / | . | . | . | /
CCOC(=O)C1CCCN(CC(=O)Nc2c(C(=O)OC)[nH]c3ccccc23)C1 (stereo unspecified) | . | . | . | . | .
Cc1[nH]nc2c1C1(CCOC1C)C(C#N)=C(N)O2 (stereo unspecified) | . | -35 | . | . | .
O=S(=O)(c1ccc(Cl)cc1)N1CCN(Cc2c[nH]c3ccccc23)CC1 | . | / | . | . | .
Cn1c(CN2CCCC2)nc2cc(NS(=O)(=O)c3ccc(Cl)cc3)ccc21 | . | . | 47.3 | . | -103.8
CC1CCN(CCCCOc2ccc(F)cc2)CC1 | . | . | . | . | -59
COc1ccccc1CCn1cnc(C)c1CC(C)C | . | / | / | / | -77.9
Cn1c(NC(=O)c2cc(Br)ccc2Cl)cc(=O)n(C)c1=O | . | . | 33 | . | .
CCCCC1CCC(C(=O)N2CC(=O)Nc3ccc(C)cc3C2c2ccc(F)cc2)CC1 (stereo unspecified) | . | -53 | . | . | /
SMILES | DRD3 agonist | D1 antagonist | D1 ag | D1 potentiator | D3 antag
CO[C@H]1C=CO[C@@]2(C)Oc3c(C)c(O)c4c(O)c(c5c(nc6cc(C)ccn65)c4c3C2=O)NC(=O)/C(C)=C\C=C[C@H](C)[C@H](O)[C@@H](C)[C@@H](O)[C@@H](C)[C@H](OC(C)=O)[C@@H]1C | . | / | / | / | /
CCC(c1nnnn1C1CCCC1)N1CCN(c2cccc(OC)c2)CC1 (stereo unspecified) | . | . | . | . | .
O=S(=O)(NCC(c1ccco1)N1CCN(c2ccccc2)CC1)c1ccc(F)cc1 (stereo unspecified) | . | -30.3 | . | . | .
Cc1ccc(C(=O)C(C)OC(=O)C2CCN(c3ccc(C(F)(F)F)cn3)CC2)cc1 (stereo unspecified) | . | . | . | . | .
Cc1cc2c(cc1S(=O)(=O)N(CCN(C)C)Cc1ccccc1)OCC(=O)N2 | . | . | . | . | /
COc1ccccc1-n1nc(-c2ccccc2)c2cnc3cc(C(F)(F)F)ccc3c21 | . | . | . | . | /
Cc1ccc(Cn2c(=O)n(-c3cc(C)cc(C)c3)c(=O)c3oc4ccccc4c32)cc1 | . | . | . | . | /
COc1ccc([C@H]2CC(=O)C=C(c3cc(OC)ccc3OC)C2)cc1 | . | -34.5 | . | . | .

Source: PubChem
